This is a sample that favours compounds with a hit; in the whole collection about 1.7% have one here.
TLR4-MyD88 BLA: blocks binding of human TLR4 to MyD88; 200,000 compounds, 0.18% hits; HeLa CL3-4 TLR4/MyD88 BLA complementation, FRET ratio; inhibition, % at 8.4 µM; in the data active = inhibition above about 25%;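 also: 0% = vehicle and 100% = reference inhibitor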
ABCB6 inh 2: blocks the human ABCB6 transporter. K562-ABCB6 porphyrin accumulation, flow cytometry, 1 h; hits give low values. fluorescence ratio to DMSO, % at 10 µM. 360,000 compounds, 0.19% hits;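 active = fluorescence ratio to DMSO below 75%, the collection mean minus 3 SD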;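 also: signal is porphyrin accumulated inside mitochondria; 100% equals median channel fluorescence of DMSO control wells; lower ratio means ABCB6 inhibition with less porphyrin fluorescence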
Myeloid diff MLP: myeloid differentiation induction. ER-HoxA9 myeloid progenitors, lysozyme-GFP differentiation, flow cytometry. calls only at 10 µM. 360,000 compounds, 1% hits. AID 624256;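 active = normalized GFP-positive differentiation at or above the plate's own cutoff, the solvent-only control mean plus 3 SD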;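 also: cells exposed to compound for four days before flow analysis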
NOD2 RIPK2 PPI: blocks binding of human NOD2 to RIPK2; 360,000 compounds, 0.38% hits; O43353; inhibition, % at 4.98 µM; CHO BLA complementation NOD2-RIPK2, CCF4 ratio; in the data active = inhibition above about 21%;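 also: 0% = vehicle only and 100% = reference blocker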
TLR9-MyD88 inh: inhibitors of human TLR9-MyD88 binding; Q9NR96+Q99836; CHO BLA complementation TLR9-MyD88, CCF4 FRET ratio; 340,000 compounds, 0.21% hits; inhibition, % at 4.98 µM; AID 504734;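 active = inhibition above the mean over all tested compounds plus 3 SD, cut at about 21% in these data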;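 also: 0% = DMSO only wells and 100% = clavulanate BLA inhibitor control wells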
Target sequence (Q99836 whole entry, looked up): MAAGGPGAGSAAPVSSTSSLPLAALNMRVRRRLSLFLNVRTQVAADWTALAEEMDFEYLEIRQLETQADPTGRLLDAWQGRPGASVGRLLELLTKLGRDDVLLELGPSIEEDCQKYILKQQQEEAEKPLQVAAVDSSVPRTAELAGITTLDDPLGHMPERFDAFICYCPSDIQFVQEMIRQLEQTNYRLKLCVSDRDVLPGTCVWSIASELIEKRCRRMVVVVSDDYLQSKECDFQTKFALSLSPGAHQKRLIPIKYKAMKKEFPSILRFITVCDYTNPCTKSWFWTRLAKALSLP
Target sequence (Q9NR96 whole entry, looked up): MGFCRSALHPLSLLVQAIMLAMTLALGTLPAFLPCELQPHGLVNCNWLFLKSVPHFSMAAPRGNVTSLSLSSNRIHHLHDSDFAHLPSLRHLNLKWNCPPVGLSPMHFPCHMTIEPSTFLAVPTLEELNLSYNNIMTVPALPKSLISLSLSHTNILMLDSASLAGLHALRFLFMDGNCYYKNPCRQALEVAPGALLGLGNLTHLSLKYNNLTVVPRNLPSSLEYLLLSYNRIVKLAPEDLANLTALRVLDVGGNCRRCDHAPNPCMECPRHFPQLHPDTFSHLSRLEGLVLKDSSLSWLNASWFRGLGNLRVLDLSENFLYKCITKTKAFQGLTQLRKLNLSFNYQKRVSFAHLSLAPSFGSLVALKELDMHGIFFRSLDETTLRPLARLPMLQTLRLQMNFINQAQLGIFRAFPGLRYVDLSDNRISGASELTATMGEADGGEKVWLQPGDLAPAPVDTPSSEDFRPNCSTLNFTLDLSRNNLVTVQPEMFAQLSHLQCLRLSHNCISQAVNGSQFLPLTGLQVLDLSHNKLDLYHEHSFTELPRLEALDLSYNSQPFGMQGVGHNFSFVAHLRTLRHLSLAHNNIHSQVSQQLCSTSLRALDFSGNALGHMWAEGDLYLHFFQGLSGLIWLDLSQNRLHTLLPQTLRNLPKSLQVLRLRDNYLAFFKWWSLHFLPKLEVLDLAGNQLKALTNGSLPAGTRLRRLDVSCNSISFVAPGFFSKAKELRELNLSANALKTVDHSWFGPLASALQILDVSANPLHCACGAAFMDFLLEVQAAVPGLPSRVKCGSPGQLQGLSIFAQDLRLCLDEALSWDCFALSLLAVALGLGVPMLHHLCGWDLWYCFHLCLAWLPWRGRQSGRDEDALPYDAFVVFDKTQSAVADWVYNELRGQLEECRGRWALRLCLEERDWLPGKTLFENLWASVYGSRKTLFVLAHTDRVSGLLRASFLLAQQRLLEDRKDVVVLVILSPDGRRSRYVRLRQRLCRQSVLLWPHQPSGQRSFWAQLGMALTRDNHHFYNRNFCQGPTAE
Myeloid diff CP1: myeloid differentiation induction. 2,300 compounds, 2% hits. calls only. ER-HoxA9 myeloid progenitors, GFP/Mac1 double-positive flow. AID 651706. shares compounds with Myeloid diff MLP;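 active = share of green or green-and-red cells above 9 and 9% in run 1 or 4 and 3% in run 2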
GFP autofluor: flagged as fluorescent in myeloid differentiation counter-screen; shares compounds with Myeloid diff MLP; 2,300 compounds, 7.4% hits; fluorescence response, % (test concentration not listed); AID 651707; ER-HoxA9 myeloid progenitors, no estrogen, GFP autofluorescence flow cytometry; vehicle wells 0%, positive control 100%;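 active = over 5% cells positive for green fluorescent reporter, or over 2% positive for both it and APC stain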;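 also: range taken on the double positive population between DMSO and positive control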
* hit, by the source's call; i = inactive; ? = inconclusive; . = no result shown; + = active, no number.

SMILES	TLR4-MyD88 BLA	ABCB6 inh 2	Myeloid diff MLP	NOD2 RIPK2 PPI	TLR9-MyD88 inh	Myeloid diff CP1	GFP autofluor
O=[N+]([O-])c1c(NCCCO)cc(Sc2ccc(Cl)cc2)c2nonc12	0	102	?	8	9	.	.
O=C1CC(NS(=O)(=O)c2cccs2)CN1c1ccccc1 (centres undefined)	.	97	i	-13	1	.	.
CC(C)(C)C(=O)Nc1ccc(-c2cn3ccsc3n2)cc1	2	90	i	1	-3	i	0
Cc1cccc(NS(=O)(=O)c2ccc(C)c(C(=O)NC3CCN(Cc4ccccc4)CC3)c2)c1	.	101	+	3	-7	i	0
O=C1CC(C(=O)N2CCCc3ccccc32)CN1c1ccc(Cl)cc1 (centres undefined)	.	92	i	-3	-8	i	0
Oc1cc(-c2ccncc2)cc2cccnc12	.	102	+	-2	-1	i	0
NC(=O)c1ccsc1NC(=O)CCS(=O)(=O)c1ccc(F)cc1	.	96	+	-13	7	i	0
Cc1cc(C)nc(N2CCCC(CCC(=O)NCc3ccc(F)c(F)c3)C2)n1 (centres undefined)	0	95	i	1	2	.	.
CN(CC(=O)Nc1cc([N+](=O)[O-])ccc1Cl)Cc1ccc(Br)cc1	3	98	i	-9	-9	i	0
COc1ccccc1NC(=O)N(C)C[C@H]1Oc2ncc(Br)cc2C(=O)N([C@H](C)CO)C[C@H]1C	.	105	i	-8	-3	.	.
CN(Cc1ccccc1)C(=O)c1ccc(NC(=O)Cc2cccc(NC(=O)C3CCCN(C(=O)C4CCCCC4)C3)c2)cc1 (centres undefined)	.	100	i	-2	5	i	0
c1ccc(-c2cnnn2-c2ccccc2)cc1	.	101	i	1	3	.	.
O=C(CC1SCCNC1=O)Nc1cccc(C(F)(F)F)c1 (centres undefined)	0	101	+	-3	-3	i	0
C/C(CC(=O)Nc1cc(C)ccn1)=N\NC(=O)c1ccc(C)cc1	-6	99	i	-6	-24	.	.
O=c1cc(N2CCN(c3ccccc3Cl)CC2)[nH]c(=O)n1Cc1ccc(F)cc1	.	98	?	1	5	.	.
Cc1ccc(OCC(=O)N2CCCCC2)c(Br)c1	-2	79	i	-3	-1	i	0
Cn1nnnc1SCCOc1ccc(C#N)cc1	0	92	i	5	4	.	.
CN1CCN(c2ccc(-c3cc(NC=O)c4ncc(-c5ccc(F)cc5)n4c3)cc2)CC1	.	115	+	9	.	i	0
CC1(C)c2[nH]c3ccccc3c2C[C@@H]2C(=O)N(c3ccc(F)cc3F)C(=O)N21	.	101	i	8	-5	.	.
COc1ccc(OC)c(NC(=O)CNC(=O)c2ccc([N+](=O)[O-])cc2)c1	-6	98	i	-5	2	i	0
CC(C)CC(=O)c1c[nH]c(C(=O)NCCc2ccccn2)c1	-11	96	i	-2	5	i	0
CCCn1c(=O)[nH]c(=O)c2c1nc(-c1ccc(OC(F)F)c(OC)c1)n2CCOC	-6	96	i	6	1	.	.
Cc1cc(C)cc(OCc2nc(-c3cccnc3)no2)c1	4	112	+	0	-1	i	0
O=C(NCc1cccnc1)c1ccc([N+](=O)[O-])o1	1	102	+	-1	-4	i	2
CCC(=O)C1CCCN(C(=O)CCc2nnc(C3(c4ccc(Cl)cc4)CCC3)o2)C1 (centres undefined)	.	102	i	1	-14	.	.
SMILES	TLR4-MyD88 BLA	ABCB6 inh 2	Myeloid diff MLP	NOD2 RIPK2 PPI	TLR9-MyD88 inh	Myeloid diff CP1	GFP autofluor
Cc1oc(C(=O)O)cc1CSc1nnc(-c2ccccc2)n1C	9	100	i	-5	-4	i	1
CCc1nc(SCC(=O)c2c[nH]c3ccccc23)n[nH]1	-4	120	i	-1	11	i	1
Cc1cc(NC(=O)/C=C/c2ccccc2Cl)no1	-8	97	i	-7	5	i	1
CN(C)c1ccc(-c2ccnc3c2CC(C)(C(=O)Nc2ccc(Cl)cc2)O3)cc1 (centres undefined)	.	94	i	-5	.	.	.
CN1/C(=C\C(=O)C[n+]2cccc(Br)c2)C(C)(C)c2ccccc21	-7	139	+	-10	4	i	1
CC(=O)Oc1ccc(/C=C2/SC(=S)N(Cc3ccccc3)C2=O)cc1	.	138	+	-2	4	i	38*
CCCCN(C(=O)c1ccc(-c2ccc([N+](=O)[O-])cc2)o1)c1c(N)n(CCCC)c(=O)[nH]c1=O	.	87	.	15	10	.	.
CC1=C(CC(=O)c2ccccc2)C(=O)c2ccccc2C1=O	-22	105	+	0	-4	i	4.2*
Cc1ccc(C(=O)NCC(c2ccco2)N2CCCCC2)s1 (centres undefined)	.	100	i	3	0	.	.
CCc1ccc(C(=O)C(C)OC(=O)Cc2n[nH]c(=O)c3ccccc23)cc1 (centres undefined)	.	104	+	-4	-14	i	0
O=C(O)c1cc(-c2ccc(N3CCOCC3)cc2)nn1-c1ccc(F)cc1F	-1	100	i	-3	-2	.	.
N#Cc1nc(-c2cccs2)oc1NCc1ccco1	0	100	i	-4	5	i	0
COc1ccc2c(c1)NC(=O)CC(c1ccccc1)=N2	10	103	i	-2	0	i	0
COc1cccc(NC(=O)CSc2nnc(-c3ccco3)c(-c3ccco3)n2)c1	.	76	+	-13	5	i	0
COc1ccc(C(=O)NCCS(=O)(=O)NCc2ccccc2OC)cc1	.	95	i	-4	-5	.	.
O=[N+]([O-])c1ccc(CSc2ccc(S(=O)(=O)N3CCOCC3)cn2)cc1	.	100	i	-9	-3	.	.
Nc1ncn([C@@H]2O[C@H](CO)[C@@H](O)[C@H]2O)c(=O)n1	.	103	i	-7	-3	i	5.0*
Cc1ccccc1CN1C(=O)c2ccccc2Sc2ccc(C(=O)NCCN3CCOCC3)cc21	.	106	?	6	-5	.	.
COc1ccccc1-c1ccc2c(c1)O[C@@H](CN(C)C(=O)Nc1cccc(F)c1)[C@H](C)CN([C@H](C)CO)S2(=O)=O	.	93	i	-1	-4	i	2
CC1ON=C(c2ccc(F)cc2)NC1=O (centres undefined)	.	96	i	2	.	.	.

Assay outcomes (PubChem)
